Bioassay records: PubChem BioAssay, Broad Institute
MITF act = activators of MITF-driven TRPM1 promoter activity in SK-MEL-5 cells; 300,000 tested, 0.75% active; SK-MEL-5 TRPM1-promoter luciferase, 24 h; % of positive control, neutral wells = 0; AID 588334; activation, % at 12.5 µM;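 active = mean activation of at least 80% with every replicate also reaching 80%; inconclusive = mean reaches 80% but some replicate falls short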;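 also: 0% = neutral control wells and 100% = parthenolide positive control wells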
C2C12 statin = suppression of simvastatin myotoxicity; AID 602340; 330,000 tested, 0.78% active; rescue of ATP level, % at 7.49 µM; C2C12 myotubes + simvastatin, ATP luminescence, 48 h; scaled: DMSO 0, geranylgeraniol control 100;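 active = mean ATP rescue above about 67%, or every replicate alone reaching that limit, limit read from the data, passing the limit was not always enough; inconclusive = no clear call, values can overlap the other calls; inactive = mean under the limit and some replicate under it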;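 also: myotubes were challenged with 10 µM simvastatin during compound exposure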
Wnt act = Wnt/beta-catenin pathway activation. Wnt/beta-catenin reporter cell assay, activator, plate reader. activation, % at 9.35 µM. 300,000 tested, 1.2% active; in the data active = activation above about 30%, passing the limit was not always enough; inconclusive = no clear call, values can overlap the other calls;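 also: 0% = neutral control wells and 100% = positive control wells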
esBAF inh = inhibitors of esBAF chromatin remodeling in mouse ES cells; Bmi1-luciferase knock-in reporter, 24 h; 100% = twice the neutral-well signal; reporter increase, % at 12.5 µM; 350,000 tested, 2% active; in the data active = activation above about 40%; inconclusive = no clear call, values can overlap the other calls;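 also: 0% = median of the plate's neutral control wells and 100% = double that signal; a rise in the Bmi1 reporter signal indicates esBAF inhibition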
* marks the source's active call; other numbers are inactive results; ? = inconclusive; · = not tested or not shown. This is a sample that favours compounds with a hit; in the whole collection about 3% have one here.

SMILES | MITF act | C2C12 statin | Wnt act | esBAF inh
CC1CCN(c2ccc(C(=O)NCc3cccs3)cn2)CC1 | 77 | -9 | · | 59*
O=C(Nc1ccc(Oc2cccnc2)cc1)c1ccccc1F | 74 | 0 | 18 | 60*
CC1CCN(c2nc3ccc(C(=O)N4CCN(Cc5ccccc5)CC4)cc3s2)CC1 | 10 | 14 | 3 | 94*
COc1ccc(NC(=O)Nc2ccc3c(c2)C(=O)N([C@@H](C)CO)C[C@@H](C)[C@@H](CN(C)C(=O)Nc2ccc(OC)cc2)OCCCC[C@H](C)O3)cc1 | · | · | · | -2
CNC(=O)/C(C#N)=C/c1ccc(-c2ccc(Cl)cc2)o1 | 26 | -1 | 7 | 80*
O=C(C[C@H]1C=C[C@@H](NC(=O)CC2CC2)[C@H](CO)O1)NCC(F)(F)F | · | 2 | · | -3
COc1ccc(S(=O)(=O)N(CC(=O)N2CCCCCC2)c2ccccc2OC)cc1 | -8 | 99* | 0 | -5
Cc1cnc(C(=O)Nc2ccc(F)cc2)cn1 | 52 | -8 | · | 4
COc1cccc(OCc2cc(C(=O)NCc3ccccn3)no2)c1 | 110* | 11 | 16 | 61*
Cc1ccc(Cl)cc1NC(=O)COC(=O)CC1CC2CCC1C2 (centres undefined) | 5 | 112* | -6 | -7
CS(=O)(=O)c1ccc2nc(NC(=O)C3CCCO3)sc2c1 (centres undefined) | 5 | · | 1 | ·
O=c1cc(-c2ccccc2)[nH]c2nc3ccccc3n12 | 16 | -42 | 47* | -7
Cc1nc2c3cnn(-c4ccc(C)c(C)c4)c3ncn2n1 | 87* | · | · | ·
COc1ccc2c(n1)Sc1nc3ccccc3nc1N2 | -8 | 25 | 40* | 23
CCn1cnc2c(NCCc3cccnc3)nc(C#N)nc21 | 4 | · | -2 | ·
C[C@H]1CCCCO[C@H](CN(C)C(=O)Nc2ccc(F)cc2)[C@@H](C)CN([C@@H](C)CO)C(=O)c2cc(NS(=O)(=O)c3ccc(F)cc3)ccc2O1 | · | · | · | 0
C[C@H]1CCCCO[C@H](CN(C)Cc2ccc(Cl)c(Cl)c2)[C@@H](C)CN([C@@H](C)CO)C(=O)c2cc(N(C)C)ccc2O1 | · | · | · | 2
Cc1nc(N)sc1N=Nc1ccc(Br)cc1 | · | -17 | · | 75*
COn1c(-c2ccc(Cl)cc2)nc2ccc(Cl)cc21 | 22 | -13 | 57* | 5
C[C@@H]1CN([C@@H](C)CO)S(=O)(=O)c2ccc(-c3ccncc3)cc2O[C@H]1CN(C)C | · | 0 | · | 0
CC(C)C[C@@H](CSc1ccccc1)N1CCN(C)CCC1=O | 13 | -3 | 12 | 0
C[C@H](CO)N1C[C@H](C)[C@@H](CN(C)Cc2ccc(C(=O)Nc3ccccc3N)cc2)Oc2ccc(NC(=O)Cc3cn(C)c4ccccc34)cc2CC1=O | · | 40 | · | -11
Cc1noc(C)c1S(=O)(=O)Nc1ccc2c(c1)C(=O)N([C@H](C)CO)C[C@@H](C)[C@H](CN(C)S(=O)(=O)c1ccccc1)OCCCC[C@@H](C)O2 | · | · | · | 2
O=C(Nc1ccccc1)c1cc2ccc3ccccc3c2s1 | 42 | -19 | 66* | 79*
Cc1noc(C)c1S(=O)(=O)Nc1ccc2c(c1)C(=O)N([C@H](C)CO)C[C@H](C)[C@H](CN(C)S(=O)(=O)c1cn(C)cn1)OCCCC[C@H](C)O2 | · | · | · | 3
SMILES | MITF act | C2C12 statin | Wnt act | esBAF inh
C[C@@H]1CN([C@H](C)CO)S(=O)(=O)c2ccc(C#CC3CC3)cc2O[C@H]1CN(C)C(=O)c1cnccn1 | · | -12 | · | 8
Cc1ccc(N2CC(C(=O)Nc3ccc4c(c3)OCCO4)CC2=O)cc1 (centres undefined) | -1 | 0 | 30* | -11
Cc1ccc(/C=N/Nc2nc(Cl)c(Cl)cc2Cl)s1 | 20 | -6 | 72* | 60*
CCOC(=O)c1ccc(NS(=O)(=O)CC)cc1 | 0 | · | · | ·
C[C@@H]1CCCCO[C@@H](CN(C)Cc2ccc(C(F)(F)F)cc2)[C@H](C)CN([C@H](C)CO)C(=O)c2cc(NC(=O)c3ccncc3)ccc2O1 | · | 28 | · | 4
COc1ccc(C#Cc2cnc3c(c2)C(=O)N([C@H](C)CO)C[C@@H](C)[C@@H](CN(C)C(=O)Nc2cccc(OC)c2)O3)cc1 | · | 49 | · | 19
CN1CCN(C(=O)C[C@H]2CC[C@H](NC(=O)Cc3ccccn3)[C@H](CO)O2)CC1 | · | 11 | · | 0
CCCNC(=O)N(C)C[C@H]1Oc2ncc(C#CC3(O)CCCC3)cc2C(=O)N([C@@H](C)CO)C[C@@H]1C | · | 18 | · | 1
Cc1ccc(/C=N/n2nnnc2N)o1 | · | 1 | -2 | -4
O=C(NNC(=O)c1ccccc1F)c1cccc(-n2cccc2)c1 | 39 | 5 | -3 | 45*
CCCC#Cc1cnc2c(c1)C(=O)N([C@H](C)CO)C[C@H](C)[C@@H](CN(C)C(=O)Nc1ccccc1F)O2 | · | 17 | · | 0
CCCCCn1c(CCC(=O)Oc2ccccc2OC)nc2c1c(=O)[nH]c(=O)n2CCCC | -11 | 129* | · | -2
Nc1nc(COc2ccc3ccccc3c2)cs1 | 104* | 9 | · | 59*
C[C@@H]1CN([C@@H](C)CO)C(=O)c2cc(C#CC3CCCC3)cnc2O[C@H]1CN(C)C(=O)Nc1ccccc1 | · | ? | · | 6
C[C@@H]1CN([C@@H](C)CO)C(=O)c2cc(NC(=O)Cc3ccccc3)ccc2O[C@@H](C)CCCCO[C@@H]1CN(C)S(=O)(=O)c1ccccc1 | · | · | · | -5
Cc1sc2nc(CN(C(=O)c3cccs3)C3CCCC3)[nH]c(=O)c2c1C | 1 | 148* | -6 | 5
N#Cc1ccc(Oc2ccc(/C=N/O)cn2)cc1 | -5 | 122* | 1 | -3
CC(=O)N(C)C[C@H]1Oc2ncc(-c3ccc(C)cc3)cc2C(=O)N([C@@H](C)CO)C[C@@H]1C | · | 11 | · | -3
Cc1ccccc1-c1nnc(SCc2ccccc2)o1 | · | 7 | · | 63*
COc1ccc(C)c2sc(=NC(=O)c3ccccc3)n(C)c12 | · | -12 | ? | 51*
NCCNC(=O)c1c(NC(=O)c2ccccc2)sc2c1CCCC2 | 32 | 2 | 1 | 68*
COc1ccc(Oc2nccc(OC)c2C#N)cc1 | 15 | 30 | 3 | 9
COc1cc(OC)c(C2=Nc3ccc(Br)cc3C(c3ccccc3)N2CC(=O)NN)cc1OC (centres undefined) | 3 | · | 37* | ·
CCCc1cc(C(=O)Nc2cccnc2Cl)no1 | · | · | 10 | 9
CCN(CC)c1nc(C=Cc2ccc(N(C)C)cc2)c2nccnc2n1 | · | · | 0 | ·
SMILES | MITF act | C2C12 statin | Wnt act | esBAF inh
COc1ccc(C(=O)c2ccc(CC#N)s2)cc1 | ? | -9 | · | 51*
CC(=O)N1CCN(c2ccc(NC(=O)c3cc4ccccc4o3)cc2)CC1 | 8 | -26 | 3 | 4
C[C@H](CO)N1C[C@H](C)[C@@H](CN(C)Cc2ccccc2)Oc2ccc(NC(=O)NC3CCCCC3)cc2CC1=O | · | 25 | · | 4
Cc1cc(C)n(-c2ccc(C(=O)OCc3nnc(-c4ccccc4)o3)cc2)n1 | 14 | -14 | · | 46*
COc1cccc(CC(=O)Nc2ccc3c(c2)OC2(CCCC2)O3)c1 | 19 | 12 | 3 | 42*
O=C(N/N=C/c1ccc(N2CCOCC2)cc1)c1ccccn1 | 67 | · | 36* | ·
COC(=O)c1sccc1-c1ccc(C(=O)Nc2cccc(Cl)c2)o1 | · | -3 | · | 51*
Cc1ccc(Sc2cc(C)nc(-c3ccccn3)n2)cc1 | · | · | 33* | ·
Cc1cccc(NC(=O)CCC(=O)N/N=C/c2ccco2)c1 | -7 | · | 3 | ·
